The text below walks through data of PubChem BioAssay.

The source made the active and inactive calls.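 Rule for the calls, unless noted: active = inhibition above 20% together with a positive visual image hit; inconclusive = visual image hit but inhibition not above 20%; inactive = no visual image hit.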

Test [1] in a line: inhibitors of TNFa-induced NFkB p65 translocation, primary screen, imaging, HUVEC, MLSMR starter and 10KST1 sets (AID 438).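 For inhibition: signal is the nuclear over cytoplasmic p65 intensity ratio per well.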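 Note: compound added about 3h40 before a 20 min TNFalpha stimulation.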 The note with it: HUVEC TNFa-induced p65 nuclear translocation; cell count: measured here: nuclei count (cytotoxicity indicator), at 2.08 µM; inhibition: at 2 µM, stronger effect = higher value, 0% TNFa-plus-vehicle, 100% no-TNFa wells.
Test [2] in a line: inhibitors of mutant huntingtin aggregation, primary screen, imaging, exon1htt(103Q)mCFP cells, high-content imaging (AID 483;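 active = visual image review flags a hit and inhibition of aggregation exceeds 20%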;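 note: compound exposure lasted 3 days before fixation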;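 for nuclei count: percent of the per-plate median nuclei count of sample wells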). The note with it: exon1htt(103Q)mCFP cell line, aggregate imaging, at 2 µM; inhibition of aggregation: stronger effect = higher value; nuclei count: measured here: cell count, toxicity.
The nature of test [3]: inhibitors of E-selectin induction by TNFa, primary screen, imaging, HUVEC, immunofluorescence, MLSMR starter and 10KST1 sets (AID 487;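 active = visually confirmed hit in the image check and inhibition above 20%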;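 for inhibition: signal is fraction of cell area covered by stained E-selectin grains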;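 for nuclei count: 100% = median nuclei count of all wells on the same plate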). The note with it: HUVEC TNFalpha-induced E-selectin immunofluorescence imaging, at 2 µM; inhibition: stronger effect = higher value; nuclei count: measured here: cell number, toxicity.
Test [4] addresses Voltage-gated potassium channel subunit beta-2 (Rattus norvegicus) (UniProt P62483). In words: KvBeta enzyme negative modulators, primary screen, biochemical, NADPH fluorescence (AID 622;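 active = fluorescence slope higher than the sample average by over 3 SD, cut at about -0.22 in these data, passing the limit was not always enough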;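 note: slope of raw intensity against log time taken from 70 to 1610 s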). Conditions: recombinant KvBeta, 4-cyanobenzaldehyde reduction, at 10 µM, stronger effect = higher value.
Test [5] shares this target. The test is described as follows: KvBeta positive modulators, primary screen, biochemical, NADPH fluorescence (AID 623;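 active = NADPH fluorescence slope more negative than the mean of all samples by about 3 SD, 99.7% confidence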;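 note: fluorescence intensity change per second fitted from 20 to 320 s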). Conditions: Recombinant KvBeta, NADPH fluorescence decrease slope, 10 min; at 10 µM; stronger effect = lower value.
Test [6] concerns the target Alpha-2C adrenergic receptor (Homo sapiens) (UniProt P18825). In words: modulators of alpha2C/GIRK thallium flux, primary screen, cell-based, HEK293 alpha2C/GIRK1/2 (AID 624;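 active = fluorescence slope after compound addition differing from the mean of all screened samples at 99.7% confidence, in either direction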;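 note: slope of fluorescence ratio to pre-addition baseline per second over 15 to 24 s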). Conditions: thallium flux BTC fluorescence, at 10 µM, actives lie on both sides.
Test [7] can be described thus: inhibitors of Sendai virus-induced IRF3 signaling, primary screen, TLR/RLR signaling modifier project, cell-based, Sendai virus stimulus, luciferase, 10K MLSCN set (AID 602276;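 active = inhibition at or above 50% at 10 µM; inactive = inhibition below 50%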;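 note: firefly luciferase from ISG56 promoter only with Renilla not read in this screen; 0% = Sendai virus plus DMSO and 100% = medium plus DMSO without virus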). The note with it: HEK293 RL24 IRF3 luciferase reporter, at 10 µM, stronger effect = higher value. In general terms: A reporter such as luciferase makes a cellular process visible.
Test [8] can be described thus: inhibitors of poly I:C-induced TLR3 signaling, primary screen, cell-based, poly I:C stimulus, luciferase, 10K MLSCN set (AID 602277;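 active = inhibition of the reporter signal at or above 50%; inactive = inhibition below 50%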). The note with it: HEK293-TLR3 RL24 IRF3 luciferase reporter, at 10 µM, stronger effect = higher value.

Chain of Voltage-gated potassium channel subunit beta-2 (Rattus norvegicus) (P62483 whole entry, looked up): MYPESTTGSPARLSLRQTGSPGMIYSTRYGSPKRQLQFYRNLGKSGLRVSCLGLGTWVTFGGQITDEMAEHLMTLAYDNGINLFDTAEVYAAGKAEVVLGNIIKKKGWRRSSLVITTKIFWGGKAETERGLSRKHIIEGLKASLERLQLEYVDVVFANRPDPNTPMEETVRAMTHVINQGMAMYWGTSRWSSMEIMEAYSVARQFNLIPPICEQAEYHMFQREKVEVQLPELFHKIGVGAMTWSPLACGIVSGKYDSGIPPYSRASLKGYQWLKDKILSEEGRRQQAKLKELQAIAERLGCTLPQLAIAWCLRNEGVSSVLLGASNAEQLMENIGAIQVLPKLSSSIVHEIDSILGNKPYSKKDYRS
Chain of Alpha-2C adrenergic receptor (Homo sapiens) (P18825 whole entry, looked up): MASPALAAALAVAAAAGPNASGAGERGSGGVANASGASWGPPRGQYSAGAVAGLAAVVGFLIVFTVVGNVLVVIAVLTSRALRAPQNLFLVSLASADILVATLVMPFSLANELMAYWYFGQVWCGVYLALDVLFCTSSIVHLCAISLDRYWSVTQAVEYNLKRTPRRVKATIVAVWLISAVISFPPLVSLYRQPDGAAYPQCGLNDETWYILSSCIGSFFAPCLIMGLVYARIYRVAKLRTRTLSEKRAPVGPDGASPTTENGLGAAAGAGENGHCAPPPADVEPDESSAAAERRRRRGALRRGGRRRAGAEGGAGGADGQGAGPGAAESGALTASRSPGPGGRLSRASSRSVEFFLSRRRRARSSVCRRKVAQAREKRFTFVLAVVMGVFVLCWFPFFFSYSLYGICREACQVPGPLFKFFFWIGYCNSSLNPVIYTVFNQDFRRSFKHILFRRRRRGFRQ

As to `CCOC(=O)N1CCN(C(=O)c2csc3c2CCCCC3)CC1`, the cell count in test [1] came out at 775. For the same compound, the inhibition (usually the drop in the measured response relative to a control, in per cent) was -27.2% (inactive) in test [1], -86% (inactive) in test [3], -2.32% (inactive) in test [7] and 9.33% (inactive) in test [8]. Besides, the inhibition of aggregation in test [2] is 15.1% (inactive). For the same compound, the results for the nuclei count in test [2] and in test [3] were 121% and 106%, respectively. In test [4], the fluorescence slope is -0.311 (inactive). The NADPH fluorescence slope in test [5] is 1.7e-05 (inactive). Further, the slope in test [6] is 0.00586 (inactive).

Consider `CCOc1ccc(-c2nc(C#N)c(N3CCN(C)CC3)o2)cc1`, for which the cell count in test [1] was found to be 447. Besides, the inhibition is 7.9% (inactive) in test [1], -123% (inactive) in test [3], 10.5% (inactive) in test [7] and 11% (inactive) in test [8]. For the same compound, the inhibition of aggregation in test [2] is -9.4% (inactive). Moreover, the figures for the nuclei count in test [2] and in test [3] were 102% and 127%, respectively. The fluorescence slope in test [4] is -0.415 (inactive). The NADPH fluorescence slope in test [5] was -1.8e-05 (inactive). In addition, the slope in test [6] is 0.00522 (inactive).

Turning to `CCOc1ccccc1NC(=O)CCN1CCN(S(=O)(=O)c2ccc(Br)cc2)CC1`, the cell count in test [1] came out at 572. In addition, the inhibition is -12.3% (inactive) in test [1], -67.4% (inactive) in test [3], 12.6% (inactive) in test [7] and 21.5% (inactive) in test [8]. In addition, in test [2], the inhibition of aggregation is -10.2% (inactive). The nuclei count worked out at 117% in test [2] and 65.1% in test [3]. In addition, the fluorescence slope in test [4] was -0.526 (inactive). In test [5], the NADPH fluorescence slope was -5.3e-05 (inactive). Moreover, in test [6], the slope was 0.00415 (inactive).

Consider `COc1ccc(-n2c(Cc3cccn3C)nnc2SCC(N)=O)cc1`, for which the cell count in test [1] was found to be 531. Besides, the inhibition was -4.4% (inactive) in test [1], 1.4% (inactive) in test [3], 17.9% (inactive) in test [7] and 27.2% (inactive) in test [8]. In addition, the inhibition of aggregation in test [2] was 6.6% (inactive). Further, the nuclei count in test [2] stood at 63.8%; in test [3], 99.3%. In addition, in test [4], the fluorescence slope was -0.59 (inactive). In addition, in test [5], the NADPH fluorescence slope was -3.3e-05 (inactive). Also, the slope in test [6] was 0.00644 (inactive).

For the compound `Cc1ccccc1C1CC(c2ccccc2)Nc2ncnn21` (centres undefined), in test [1], the cell count turned out to be 561. The inhibition in test [1] was 0% (inactive); in test [3] it was -47% (inactive); in test [7], 3.07% (inactive); in test [8] it was 15.7% (inactive). The inhibition of aggregation in test [2] was -26.3% (inactive). For the same compound, the figures for the nuclei count in test [2] and in test [3] were 92.1% and 108%, respectively. In test [4], the fluorescence slope was -0.528 (inactive). In addition, in test [5], the NADPH fluorescence slope was -1.4e-06 (inactive). For the same compound, in test [6], the slope was 0.00646 (inactive).

As for `O=C1C2CC=C(Cl)CC2C(=O)N1c1ncn[nH]1` (centres undefined), the cell count in test [1] was determined as 329. Besides, the inhibition was 5.5% (inactive) in test [1], -62.1% (inactive) in test [3], 12.6% (inactive) in test [7] and 14% (inactive) in test [8]. In addition, the inhibition of aggregation in test [2] is 7.6% (inactive). In addition, the results for the nuclei count in test [2] and in test [3] were 98.3% and 113%, respectively. In addition, the fluorescence slope in test [4] was -0.483 (inactive). The NADPH fluorescence slope in test [5] is -5.8e-05 (inactive). Further, the slope in test [6] is 0.00499 (inactive).

On to `Fc1ccc(-c2csc3nnc(SCc4cccnc4)n23)cc1`, for which, in test [1], the cell count was 376. For the same compound, the inhibition in test [1] was 4.4% (inactive); in test [3] it was -30% (inactive); in test [7], 1.55% (inactive); in test [8], 20.4% (inactive). For the same compound, the inhibition of aggregation in test [2] is -9.6% (inactive). The values for the nuclei count in test [2] and in test [3] were 97.5% and 116%, respectively. Besides, the fluorescence slope in test [4] was -0.312 (inactive). For the same compound, the NADPH fluorescence slope in test [5] is -2.7e-05 (inactive). Also, the slope in test [6] is 0.00572 (inactive).

Turning to `Cc1ccc(C2Nc3ccccc3-c3nc4ccccc4n32)o1` (centres undefined), in test [1], the cell count came to 741. The inhibition is 6.8% (inactive) in test [1], -26.5% (inactive) in test [3], -46.2% (inactive) in test [7] and -110% (inactive) in test [8]. In addition, in test [2], the inhibition of aggregation was 3.8% (inactive). For the same compound, the values for the nuclei count in test [2] and in test [3] were 88.4% and 80.6%, respectively. The fluorescence slope in test [4] is -0.475 (inactive). Moreover, the NADPH fluorescence slope in test [5] is -2.2e-05 (inactive). Further, the slope in test [6] was 0.00364 (inactive).

`Fc1ccc(NCc2nnc(SCc3nnc(-c4ccccc4)o3)n2CC2CCCO2)cc1` (centres undefined): the cell count in test [1] was 571. For the same compound, the inhibition in test [1] was -9.7% (inactive); in test [3] it was 14.2% (inactive); in test [7] it was -28.3% (inactive); in test [8], -12.4% (inactive). Also, in test [2], the inhibition of aggregation was -6% (inactive). Besides, the nuclei count was 56.6% in test [2] and 90.9% in test [3]. Further, the fluorescence slope in test [4] is -0.528 (inactive). Also, in test [5], the NADPH fluorescence slope is 3.2e-05 (inactive). Moreover, the slope in test [6] was 0.00596 (inactive).

`C=CCN1C(=O)C2(c3ccccc31)C1CCCC=C1C(C#N)=C(N)C2(C#N)C#N` (centres undefined): in test [1], the cell count came out at 752. Besides, the inhibition was -19.9% (inactive) in test [1], 41% (inactive) in test [3], -7.36% (inactive) in test [7] and -8.22% (inactive) in test [8]. Further, in test [2], the inhibition of aggregation was 10.4% (inactive). Also, the nuclei count turned out to be 110% in test [2] and 101% in test [3]. Further, the fluorescence slope in test [4] was -0.559 (inactive). Further, the NADPH fluorescence slope in test [5] was -8.6e-06 (inactive). The slope in test [6] is 0.00492 (inactive).

With `O=C1CCCc2c1cc(C(=O)NCCCN1CCOCC1)c(=O)n2-c1ccc(Cl)cc1`, the cell count in test [1] came out at 568. Further, the inhibition in test [1] is 2.5% (inactive); in test [3], -2.6% (inactive); in test [7], 10.7% (inactive); in test [8], 45.8% (inactive). Moreover, the inhibition of aggregation in test [2] is 0.1% (inactive). Moreover, the nuclei count in test [2] came out at 99.5%; in test [3], 122%. Also, the fluorescence slope in test [4] is -0.546 (inactive). Besides, the NADPH fluorescence slope in test [5] was -4e-05 (inactive). Further, the slope in test [6] was 0.00614 (inactive).

In the case of `COc1ccc(-n2c(=O)c3c4c(sc3n3cnnc23)CC(C)CC4)cc1` (centres undefined), the cell count in test [1] was 370. The inhibition was 0.2% (inactive) in test [1], -108% (inactive) in test [3], 23.9% (inactive) in test [7] and 2.31% (inactive) in test [8]. In test [2], the inhibition of aggregation was -5.1% (inactive). The nuclei count in test [2] came out at 80.3%; in test [3] it was 116%. The fluorescence slope in test [4] was -0.46 (inactive). Moreover, the NADPH fluorescence slope in test [5] is -4.9e-05 (inactive). The slope in test [6] is 0.00768 (inactive).

`Cc1cccc(CC2CC(=O)N(c3ccccc3)C2=O)c1` (centres undefined): the cell count in test [1] was found to be 203. In addition, the inhibition in test [1] is -2.9% (inactive); in test [3], 11.6% (inactive); in test [7], -16.2% (inactive); in test [8], -11.2% (inactive). In addition, the inhibition of aggregation in test [2] is -15.1% (inactive). For the same compound, the nuclei count in test [2] came out at 84.5%; in test [3], 102%. In addition, in test [4], the fluorescence slope was -0.554 (inactive). The NADPH fluorescence slope in test [5] is -2.2e-05 (inactive). Besides, in test [6], the slope was 0.00674 (inactive).

`COc1ccc(NC(=O)N(C2CCCCC2)C2CCN(C(C)C)CC2)c(OC)c1`: the cell count in test [1] is 676. Also, the inhibition in test [1] is -7.8% (inactive); in test [3] it was -10.8% (inactive); in test [7] it was 2.2% (inactive); in test [8] it was 15.1% (inactive). The inhibition of aggregation in test [2] is -12.8% (inactive). Moreover, the results for the nuclei count in test [2] and in test [3] were 79.5% and 109%, respectively. Also, the fluorescence slope in test [4] was -0.518 (inactive). In test [5], the NADPH fluorescence slope is 9.2e-06 (inactive). The slope in test [6] is 0.0051 (inactive).
